Common to all, as to assay: yeast three-hybrid, YBZ-1, SC-Leu-His + 0.5 mM 3-AT, 4 days
What all share (details): tags: N-Gal4 AD-HA kept; label: inside an RPR1-promoter hybrid RNA with tandem MS2 sites; ssRNA

Experiment [1] has as its target PUM1 PUF domain R4-DHQ (Homo sapiens, UniProt Q14671 828-1176, N971D). A digest of the protocol: (§1)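 The interaction score is the log change in variant frequency from input to selection. Scores were computed in log2 with a pseudocount of 1 for absent variants, using Illumina sequencing of PCR-amplified repeat regions. The input came from four days on SC-Leu and the selection from four days on SC-Leu-His + 0.5 mM 3-AT. The cells were strain YBZ-1 (LexA–MS2 coat fusion, HIS3 reporter) co-expressing Pumilio-1 PUF domain libraries and matching RNA elements from a centromeric plasmid.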

In experiment [2] the target is PUM1 PUF domain R4-CRG (Homo sapiens, UniProt Q14671 828-1176, N971C;H972R;Q975G). The essentials: as §1
Experiment [3] has as its target PUM1 PUF domain R4-HNL (Homo sapiens, UniProt Q14671 828-1176, N971H;H972N;Q975L). The essentials:
as §1

Experiment [4] addresses PUM1 PUF domain R5-LYS (Homo sapiens, UniProt Q14671 828-1176, C1007L;R1008Y;Q1011S). A digest of the protocol:
as §1

The target in experiment [5] is PUM1 PUF domain R4-VGY (Homo sapiens, UniProt Q14671 828-1176, N971V;H972G;Q975Y). A digest of the protocol: as §1
For experiment [6], the target named is PUM1 PUF domain R5-GVQ (Homo sapiens, UniProt Q14671 828-1176, C1007G;R1008V). A digest of the protocol:
as §1

Experiment [7] addresses PUM1 PUF domain R5-ESE (Homo sapiens, UniProt Q14671 828-1176, C1007E;R1008S;Q1011E). A digest of the protocol:
as §1

In experiment [8] the target is PUM1 PUF domain R1-KYQ (Homo sapiens, UniProt Q14671 828-1176, S863K;R864Y). The essentials:
as §1

PUM1 PUF domain R5-LYS, sequence (Q14671 828-1176 C1007L/R1008Y/Q1011S): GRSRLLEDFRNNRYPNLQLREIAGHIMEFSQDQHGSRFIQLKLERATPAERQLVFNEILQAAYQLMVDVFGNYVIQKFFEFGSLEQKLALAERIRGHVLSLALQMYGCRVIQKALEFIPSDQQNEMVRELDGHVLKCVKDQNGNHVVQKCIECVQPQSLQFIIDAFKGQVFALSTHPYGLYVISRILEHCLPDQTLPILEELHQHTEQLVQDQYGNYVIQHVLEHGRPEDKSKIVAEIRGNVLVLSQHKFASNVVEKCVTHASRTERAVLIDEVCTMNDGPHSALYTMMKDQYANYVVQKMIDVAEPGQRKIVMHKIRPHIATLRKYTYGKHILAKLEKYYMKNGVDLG
PUM1 PUF domain R5-GVQ, sequence (Q14671 828-1176 C1007G/R1008V): as the sequence (Q14671 828-1176 C1007L/R1008Y/Q1011S) above, with L180G, Y181V, S184Q counted along it
PUM1 PUF domain R4-CRG, sequence (Q14671 828-1176 N971C/H972R/Q975G): as the sequence (Q14671 828-1176 C1007L/R1008Y/Q1011S) above, with N144C, H145R, Q148G, L180C, Y181R, S184Q counted along it
PUM1 PUF domain R4-DHQ, sequence (Q14671 828-1176 N971D): as the sequence (Q14671 828-1176 C1007L/R1008Y/Q1011S) above, with N144D, L180C, Y181R, S184Q counted along it
PUM1 PUF domain R4-HNL, sequence (Q14671 828-1176 N971H/H972N/Q975L): as the sequence (Q14671 828-1176 C1007L/R1008Y/Q1011S) above, with N144H, H145N, Q148L, L180C, Y181R, S184Q counted along it
PUM1 PUF domain R5-ESE, sequence (Q14671 828-1176 C1007E/R1008S/Q1011E): as the sequence (Q14671 828-1176 C1007L/R1008Y/Q1011S) above, with L180E, Y181S, S184E counted along it
PUM1 PUF domain R1-KYQ, sequence (Q14671 828-1176 S863K/R864Y): as the sequence (Q14671 828-1176 C1007L/R1008Y/Q1011S) above, with S36K, R37Y, L180C, Y181R, S184Q counted along it
PUM1 PUF domain R4-VGY, sequence (Q14671 828-1176 N971V/H972G/Q975Y): as the sequence (Q14671 828-1176 C1007L/R1008Y/Q1011S) above, with N144V, H145G, Q148Y, L180C, Y181R, S184Q counted along it

Regarding “GGCUAGAACUAGUGGAUCCCCCGGCGCCCGGCGGCUCGAGCCCGGGUAAGUGUAUAUAGUCUGCAUGCCGCCGGGCGCCAUGCCUGCAGGUCGACUCUAGAAAACAUG”, the binding signal is 5.32 log2 enrichment (interaction score) in experiment [1], 1.29 log2 enrichment (interaction score) in experiment [2] and 3.45 log2 enrichment (interaction score) in experiment [3].
As for “GGCUAGAACUAGUGGAUCCCCCGGCGCCCGGCGGCUCGAGCCCGGGUAAGUGUACAUAGUCUGCAUGCCGCCGGGCGCCAUGCCUGCAGGUCGACUCUAGAAAACAUG”, the binding signal in experiment [1] was 2.4 log2 enrichment (interaction score); in experiment [3], 2.04 log2 enrichment (interaction score).
Take “GGCUAGAACUAGUGGAUCCCCCGGCGCCCGGCGGCUCGAGCCCGGGUAAGUGUAAAUAGUCUGCAUGCCGCCGGGCGCCAUGCCUGCAGGUCGACUCUAGAAAACAUG”: the binding signal in experiment [2] was 4.02 log2 enrichment (interaction score); in experiment [4] it was 3.11 log2 enrichment (interaction score); in experiment [5] it was 2.38 log2 enrichment (interaction score).
“GGCUAGAACUAGUGGAUCCCCCGGCGCCCGGCGGCUCGAGCCCGGGUAAGUGUUAAUAGUCUGCAUGCCGCCGGGCGCCAUGCCUGCAGGUCGACUCUAGAAAACAUG”: the binding signal in experiment [4] is 3.82 log2 enrichment (interaction score); in experiment [6] it was 2.71 log2 enrichment (interaction score).
With “GGCUAGAACUAGUGGAUCCCCCGGCGCCCGGCGGCUCGAGCCCGGGUAAGUGUGAAUAGUCUGCAUGCCGCCGGGCGCCAUGCCUGCAGGUCGACUCUAGAAAACAUG”, the binding signal in experiment [6] was 2.24 log2 enrichment (interaction score); in experiment [7] it was 2.77 log2 enrichment (interaction score).
Take “GGCUAGAACUAGUGGAUCCCCCGGCGCCCGGCGGCUCGAGCCCGGGUAAGUGUAAAUCGUCUGCAUGCCGCCGGGCGCCAUGCCUGCAGGUCGACUCUAGAAAACAUG”: in experiment [8], the binding signal was 4.96 log2 enrichment (interaction score).

The values are drawn from PMC8384837, “Expanding the binding specificity for RNA recognition by a PUF domain”.
